# Data from PubChem BioAssay (NCATS).
# Results filed as inconclusive are left out. Activity calls are given as the source filed them. Unless noted, calls follow the shape of the dose curve; as a rule, active = well fitted curve in the direction sought with a large enough effect; inconclusive = small, poorly fitted or top-dose-only effect, or another doubt; inactive = no such curve, though single readings can be large; an effect the other way counts as inactive or inconclusive.
# What was measured:
# [1] = target: Lysosomal acid glucosylceramidase (Homo sapiens) (UniProt P04062); experiment: Glucocerebrosidase-p2 (AID 348; in the data active = potency below about 10 µM; also: potency is read from the fitted curve at half-maximal effect); conditions: purified GBA, blue fluorogenic substrate, 40 min
# Lysosomal acid glucosylceramidase (Homo sapiens), sequence (P04062 whole entry, looked up): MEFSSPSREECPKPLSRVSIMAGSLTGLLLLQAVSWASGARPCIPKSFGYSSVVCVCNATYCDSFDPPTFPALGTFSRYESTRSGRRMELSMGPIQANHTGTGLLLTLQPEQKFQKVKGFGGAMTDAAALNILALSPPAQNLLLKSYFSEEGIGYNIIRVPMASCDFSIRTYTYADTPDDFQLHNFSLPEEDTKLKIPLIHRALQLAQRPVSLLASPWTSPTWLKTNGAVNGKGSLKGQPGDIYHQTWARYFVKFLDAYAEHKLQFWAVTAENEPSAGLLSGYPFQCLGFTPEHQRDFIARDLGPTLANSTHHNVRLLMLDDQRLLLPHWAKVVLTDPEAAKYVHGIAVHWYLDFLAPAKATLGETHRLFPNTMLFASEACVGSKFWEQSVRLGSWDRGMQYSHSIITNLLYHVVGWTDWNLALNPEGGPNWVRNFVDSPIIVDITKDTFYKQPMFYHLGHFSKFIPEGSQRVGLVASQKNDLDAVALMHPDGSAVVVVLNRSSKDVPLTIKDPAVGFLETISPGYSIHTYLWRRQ
# In short: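 Normal human glucocerebrosidase (0.2 nM) with blue fluorogenic substrate (80 uM final) in citrate/phosphate pH 5.9 with 10mM sodium taurocholate, 0.01% tween-20; 40 min RT, NaOH/glycine stop; fluorescence Ex 365/Em 440; AC50 from a titration from 0.6 nM upwards.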
# [2] = target: Cytochrome P450 1A2 (Homo sapiens) (UniProt P05177); experiment: p450-cyp1a2 (AID 410; calls by dose curve; also: potency is read from the fitted curve at half-maximal effect)
# Cytochrome P450 1A2 (Homo sapiens), sequence (P05177 whole entry, looked up): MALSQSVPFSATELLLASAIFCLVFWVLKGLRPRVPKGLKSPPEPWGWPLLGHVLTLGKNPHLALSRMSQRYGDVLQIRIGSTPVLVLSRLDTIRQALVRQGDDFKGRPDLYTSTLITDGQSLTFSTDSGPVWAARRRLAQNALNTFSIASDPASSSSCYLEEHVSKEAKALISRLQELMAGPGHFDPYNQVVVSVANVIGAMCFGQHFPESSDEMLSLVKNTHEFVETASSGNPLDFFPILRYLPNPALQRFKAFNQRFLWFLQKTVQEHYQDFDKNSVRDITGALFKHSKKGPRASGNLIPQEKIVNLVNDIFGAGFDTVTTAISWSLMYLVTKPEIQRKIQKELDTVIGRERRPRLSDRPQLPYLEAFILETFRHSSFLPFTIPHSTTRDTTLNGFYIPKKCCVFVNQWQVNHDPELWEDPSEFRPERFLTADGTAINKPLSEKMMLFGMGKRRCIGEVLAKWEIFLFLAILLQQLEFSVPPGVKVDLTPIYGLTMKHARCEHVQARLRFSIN
# In short: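 Read-out is luminescence from luciferin produced by CYP1A2 demethylation of Luciferin-ME (100uM, at Km). Detection reagent stopped the 60 min NADPH-dependent reaction; signals were normalized to 57 uM furafylline.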
# [3] = target: Glucocorticoid receptor (Homo sapiens) (UniProt P04150); experiment: GR-GFP Redistribution (AID 450;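 active = compounds whose dose series gives a full or clear partial fitted curve of increased nuclear translocation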; also: potency is read from the fitted curve at half-maximal effect); conditions: U2OS GR-GFP nuclear translocation, laser cytometry, 2 h
# Glucocorticoid receptor (Homo sapiens), sequence (P04150 whole entry, looked up, the tested form may be a part): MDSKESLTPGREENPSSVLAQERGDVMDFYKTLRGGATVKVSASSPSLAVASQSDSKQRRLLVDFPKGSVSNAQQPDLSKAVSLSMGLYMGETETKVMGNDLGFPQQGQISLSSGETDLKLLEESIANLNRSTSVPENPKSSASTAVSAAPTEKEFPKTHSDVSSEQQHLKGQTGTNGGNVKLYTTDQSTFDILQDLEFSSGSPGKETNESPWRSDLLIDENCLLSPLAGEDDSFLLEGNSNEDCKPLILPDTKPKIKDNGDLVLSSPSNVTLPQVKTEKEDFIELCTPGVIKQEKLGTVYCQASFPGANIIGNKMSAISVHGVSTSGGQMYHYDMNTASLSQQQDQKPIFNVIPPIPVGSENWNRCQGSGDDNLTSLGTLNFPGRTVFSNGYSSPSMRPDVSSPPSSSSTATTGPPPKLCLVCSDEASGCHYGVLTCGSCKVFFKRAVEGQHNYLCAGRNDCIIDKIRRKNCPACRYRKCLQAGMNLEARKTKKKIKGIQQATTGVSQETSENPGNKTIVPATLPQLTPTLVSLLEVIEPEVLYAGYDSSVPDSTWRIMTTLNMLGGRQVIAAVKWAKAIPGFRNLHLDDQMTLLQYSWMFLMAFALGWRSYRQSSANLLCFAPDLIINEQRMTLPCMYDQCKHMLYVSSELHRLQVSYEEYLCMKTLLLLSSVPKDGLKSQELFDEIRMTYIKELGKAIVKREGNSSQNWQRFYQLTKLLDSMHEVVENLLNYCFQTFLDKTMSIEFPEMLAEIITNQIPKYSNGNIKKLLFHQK
# [4] = target: Glucocorticoid receptor (Homo sapiens) (UniProt P04150); experiment: GR-EFC Redistribution (AID 451; calls by dose curve; also: potency is read from the fitted curve at half-maximal effect); conditions: CHO-K1 GR-EFC translocation, beta-gal luminescence, 2 h
# In short: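 CHO-K1 cells expressing nuclear EA and GR-ED fragments of b-gal; compounds titrated up to 46 uM final, 2 h at 37 C. GR nuclear translocation read as complemented b-gal luminescence after 1 h RT detection.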
# [5] = target: Mitogen-activated protein kinase 10 (Mus musculus) (UniProt Q61831); experiment: JNK3 AlphaScreen Assay (AID 530; active = well fitted curve in either direction with a large enough effect, not every such curve was filed as active;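 also: kinase came from lysate of stimulated human HepG2 cells; signal reports phosphorylation of biotinylated GST-cJun 1-79 at Ser73 with 10 µM ATP; % is scaled to controls: 0 for no effect and ±100 for the full control effect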)
# In short: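 HepG2 lysate (IL-1b/TNFa pre-activated) + biotin-GST-cJun 1-79 + anti-pSer73 cJun; cpd titration, 15 min RT; ATP 10 uM start; Tris pH 7.6, MgCl2, DTT, vanadate; beads in EDTA buffer; AlphaScreen.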
# [6] = target: Cytochrome P450 3A4 (Homo sapiens) (UniProt P08684); experiment: qHTS Assay for Activators of Cytochrome P450 3A4 (AID 885); also: nearly all actives have a fitted effect of over 65% in size
# Cytochrome P450 3A4 (Homo sapiens), sequence (P08684 whole entry, looked up): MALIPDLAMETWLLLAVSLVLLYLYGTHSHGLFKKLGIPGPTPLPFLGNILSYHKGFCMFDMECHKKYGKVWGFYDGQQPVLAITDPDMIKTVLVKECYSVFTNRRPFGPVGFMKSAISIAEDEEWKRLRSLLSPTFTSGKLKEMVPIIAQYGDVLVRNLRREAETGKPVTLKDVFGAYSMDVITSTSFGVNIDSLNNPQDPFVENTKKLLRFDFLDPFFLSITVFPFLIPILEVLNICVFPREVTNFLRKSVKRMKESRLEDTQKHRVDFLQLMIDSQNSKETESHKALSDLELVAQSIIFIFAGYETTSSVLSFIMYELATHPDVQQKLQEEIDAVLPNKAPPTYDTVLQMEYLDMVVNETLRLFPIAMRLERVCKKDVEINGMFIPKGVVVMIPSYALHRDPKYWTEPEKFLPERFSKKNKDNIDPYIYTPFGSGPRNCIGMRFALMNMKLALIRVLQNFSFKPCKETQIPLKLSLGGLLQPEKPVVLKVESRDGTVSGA
# In short: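 Activators are scored by enhanced luminescence from CYP3A4 conversion of luciferin-PPXE (25uM, equal to KM) to luciferin, after 60 min at RT with an NADPH-regenerating system.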
# [7] = qHTS Assay for Lipid Storage Modulators (AID 1519; calls by dose curve); conditions: Drosophila S3 cells, BODIPY lipid droplet/cell ratio, laser cytometry, cells loaded with oleic acid; for activity change, negative = inhibition: at 57.5 µM (top of the series)
# In short: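 Cells seeded at 5,000 per well were treated with compounds over a concentration series and loaded with oleic acid (400 uM, as added). Lipid droplet fluorescence (488 nm excitation, 500-530 nm channel) was read by laser-scanning cytometry and normalized to 20 uM Triacsin C.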
# [8] = target: Dual specificity protein kinase CLK4 (Homo sapiens) (UniProt Q9HAZ1); experiment: qHTS Assay for Inhibitors of CDC-like Kinase 4 (Kinase-Glo Assay) (AID 1770); also: nearly all actives have a fitted effect of over 65% in size; also: potency is read from the fitted curve at half-maximal effect
# Dual specificity protein kinase CLK4 (Homo sapiens), sequence (Q9HAZ1 whole entry, looked up): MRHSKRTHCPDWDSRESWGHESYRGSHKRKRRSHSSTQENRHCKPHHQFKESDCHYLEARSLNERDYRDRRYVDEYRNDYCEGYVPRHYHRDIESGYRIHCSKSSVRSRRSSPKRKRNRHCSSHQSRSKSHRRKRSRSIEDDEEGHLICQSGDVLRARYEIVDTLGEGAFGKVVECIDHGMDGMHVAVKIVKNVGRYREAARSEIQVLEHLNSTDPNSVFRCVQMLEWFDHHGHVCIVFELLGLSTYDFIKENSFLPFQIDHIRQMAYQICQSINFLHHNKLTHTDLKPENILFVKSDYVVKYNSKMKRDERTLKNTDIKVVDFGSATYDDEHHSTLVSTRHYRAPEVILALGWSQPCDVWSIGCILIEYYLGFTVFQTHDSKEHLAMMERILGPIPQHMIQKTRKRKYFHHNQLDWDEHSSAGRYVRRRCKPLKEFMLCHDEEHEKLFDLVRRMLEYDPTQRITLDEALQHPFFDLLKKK
# In short: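 Luminescent ATP-depletion read-out (Kinase-Glo) after 4.5 h room-temperature reaction of Clk4 (25 nM final) with RS peptide (100 uM) and ATP (1 uM), pH 7.5 Tris buffer with MgCl2 and DTT.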
# [9] = target: Dual specificity protein kinase CLK4 (Homo sapiens) (UniProt Q9HAZ1); experiment: qHTS Assay for Inhibitors of CDC-like Kinase 4 (ADP-Glo Assay) (AID 1771); also: potency is read from the fitted curve at half-maximal effect; nearly all actives have a fitted effect of over 70% in size
# In short: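 In this ADP-Glo format, 1 uM ATP and 100 uM RS peptide served as substrates for 25 nM Clk4 in Mg2+/EGTA/DTT/Triton buffer; reactions ran 1 hr at room temperature before luminescent ADP quantification.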
# [10] = target: Ubiquitin carboxyl-terminal hydrolase 1 (Homo sapiens) (UniProt O94782); experiment: Inhibitors of USP1/UAF1: Pilot qHTS (AID 504865);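 also: rhodamine fluorescence freed from ubiquitin-rhodamine substrate followed over time; top concentration of the series differs between compounds; % is scaled to controls: 0 for no effect and ±100 for the full control effect; nearly all actives have a fitted effect of over 35% in size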
# Ubiquitin carboxyl-terminal hydrolase 1 (Homo sapiens), sequence (O94782 whole entry, looked up): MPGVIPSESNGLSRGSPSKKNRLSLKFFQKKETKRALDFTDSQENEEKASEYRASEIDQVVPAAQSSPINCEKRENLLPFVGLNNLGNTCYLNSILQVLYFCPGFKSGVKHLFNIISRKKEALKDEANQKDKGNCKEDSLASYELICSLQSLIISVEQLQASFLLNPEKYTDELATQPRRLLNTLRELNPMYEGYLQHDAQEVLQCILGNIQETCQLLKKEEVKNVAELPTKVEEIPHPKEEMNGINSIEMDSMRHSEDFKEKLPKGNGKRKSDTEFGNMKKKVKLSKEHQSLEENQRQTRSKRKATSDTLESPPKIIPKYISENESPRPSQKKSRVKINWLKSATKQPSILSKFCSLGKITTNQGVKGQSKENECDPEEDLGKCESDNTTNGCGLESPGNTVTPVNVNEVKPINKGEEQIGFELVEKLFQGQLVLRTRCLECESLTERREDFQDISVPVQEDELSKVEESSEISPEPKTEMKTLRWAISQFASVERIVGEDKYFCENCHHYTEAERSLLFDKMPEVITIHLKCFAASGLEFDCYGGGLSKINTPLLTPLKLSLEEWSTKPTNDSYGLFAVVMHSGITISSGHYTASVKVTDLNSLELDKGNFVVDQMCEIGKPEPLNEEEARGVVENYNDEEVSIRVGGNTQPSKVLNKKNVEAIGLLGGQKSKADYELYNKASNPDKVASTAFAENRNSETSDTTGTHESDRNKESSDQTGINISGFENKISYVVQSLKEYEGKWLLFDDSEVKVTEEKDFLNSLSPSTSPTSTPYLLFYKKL
# In short: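 Deubiquitinase activity followed as kinetic rhodamine fluorescence release from 150 nM Ub-Rho. 1 nM USP1/UAF1 with compound, after 15 min room-temperature preincubation, in HEPES pH 7.8 buffer containing TCEP, EDTA, BSA and Tween-20.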
# [11] = Primary qHTS for small molecule stabilizers of the endoplasmic reticulum resident proteome: Secreted ER Calcium Modulated Protein (SERCaMP) assay (AID 1508630); also: % is scaled to controls: 0 for no effect and ±100 for the full control effect
# In short: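 The SH-SY5Y reporter protocol was run at 3 concentrations up to 38.3 uM (primary) or 11 concentrations (follow-up): 16 h compound, 100 nM thapsigargin for 4 h, then extracellular luciferase luminescence.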
# [12] = AP1 Signaling Pathway (AID 357; active = well fitted curve in either direction with a large enough effect, not every such curve was filed as active;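 also: ME-180 reporter cells stimulated with EGF at its EC50 level; % is scaled to controls: 0 for no effect and ±100 for the full control effect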); conditions: ME-180 AP-1-bla reporter, EGF-induced, beta-lactamase ratio, 5 h; at 7.69 µM (top of the series) unless noted
# In short: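 Read-out was the 460nm/530nm emission ratio (excitation 405nm) after CCF4 loading for 2.5 hours at room temperature. Cells carried an AP-1-driven beta-lactamase reporter, were stimulated with EC50 EGF plus compound for 5 hours, and AC50 values came from titrations.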
# [13] = Stat Signaling Pathway (AID 446; active = well fitted curve in either direction with a large enough effect, not every such curve was filed as active;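 also: ME-180 cervical cancer cells given 40 pM IL-6 alongside compound; SIE-controlled beta-lactamase reporter measured as 460/530 nm FRET emission ratio; % is scaled to controls: 0 for no effect and ±100 for the full control effect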); conditions: ME-180 (cervical carcinoma) SIE beta-lactamase reporter, IL-6 stimulated, 5 h; at 7.69 µM (top of the series) unless noted
# In short: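 Emission at 460 and 530 nm (excitation 405 nm) reports SIE-controlled beta-lactamase in ME-180 cells. Cells received compound with 40 pM IL-6 for 5 hrs at 37 C; data scaled between 300 pM IL-6 and 125 nM JAK-inhibitor controls.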
# [14] = target: 3',5'-cyclic-AMP phosphodiesterase 4B (Homo sapiens) (UniProt Q07343); experiment: qHTS Assay for Inhibitors of PDE-IV (AID 607; active = well fitted activation curve with a large enough effect in the main read-out, with a control signal flat, not every such curve was filed as active; also: % of control where 0% means no effect)
# 3',5'-cyclic-AMP phosphodiesterase 4B (Homo sapiens), sequence (Q07343 whole entry, looked up): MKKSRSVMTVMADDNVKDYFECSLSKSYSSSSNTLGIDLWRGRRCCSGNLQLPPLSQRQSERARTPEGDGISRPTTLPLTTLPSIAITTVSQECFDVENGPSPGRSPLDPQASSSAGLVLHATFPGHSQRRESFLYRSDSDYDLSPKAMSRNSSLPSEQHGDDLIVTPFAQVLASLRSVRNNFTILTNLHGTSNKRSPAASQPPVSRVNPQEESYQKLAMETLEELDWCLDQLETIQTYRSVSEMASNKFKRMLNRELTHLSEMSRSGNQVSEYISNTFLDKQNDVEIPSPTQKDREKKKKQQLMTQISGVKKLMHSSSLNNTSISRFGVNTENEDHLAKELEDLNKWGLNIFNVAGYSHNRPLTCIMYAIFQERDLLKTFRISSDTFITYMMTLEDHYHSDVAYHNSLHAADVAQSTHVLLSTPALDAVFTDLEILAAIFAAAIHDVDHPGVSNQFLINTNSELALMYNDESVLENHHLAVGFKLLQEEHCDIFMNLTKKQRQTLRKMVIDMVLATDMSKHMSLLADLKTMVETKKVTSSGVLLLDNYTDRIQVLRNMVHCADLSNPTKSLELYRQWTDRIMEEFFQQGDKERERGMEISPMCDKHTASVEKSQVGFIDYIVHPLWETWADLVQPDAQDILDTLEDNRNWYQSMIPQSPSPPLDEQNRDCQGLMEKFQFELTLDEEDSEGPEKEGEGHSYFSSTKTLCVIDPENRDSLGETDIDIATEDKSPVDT
# In short: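 The readout is membrane depolarisation from a cAMP-sensing CNG channel, detected with a potential dye at ex 535/em 590. Cells were HEK293-derived (endogenous PDE-IV) at 1000 cells/well, titrated up to 22.9 uM final.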
# [15] = target: Dual specificity protein kinase CLK4 (Homo sapiens) (UniProt Q9HAZ1); experiment: qHTS Assay for Inhibitors of CDC-like Kinase 4 (ADP-FP Assay) (AID 1795); also: nearly all actives have a fitted effect of over 60% in size; also: potency is read from the fitted curve at half-maximal effect
# In short: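 Kinase activity was measured as ADP production using Transcreener orange tracer (4 nM) and ADP antibody (1 ug/mL) fluorescence polarization, with ADP calculated from a calibration curve. The 1 h reaction contained 6.25 nM Clk4, 1 uM ATP and 100 uM RS peptide at pH 7.5 with Mg2+.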
# [16] = NFAT Signaling Pathway (AID 444; active = well fitted curve in either direction with a large enough effect, not every such curve was filed as active); conditions: Jurkat NFAT-bla M1, carbachol, beta-lactamase ratio, 5 h; at 7.69 µM (top of the series) unless noted
# In short: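 Jurkat cells with NFAT-driven β-lactamase reporter and co-expressed M1 receptor, stimulated with carbachol (final 1 uM, ~EC50), compound titration, 5 h at 37 °C. CCF4 loaded 1 h at RT; 460/530 nm ratio gave %activity and AC50.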
# [17] = target: Cytochrome P450 3A4 (Homo sapiens) (UniProt P08684); experiment: qHTS Assay for Inhibitors and Substrates of Cytochrome P450 3A4 (AID 884); also: potency is read from the fitted curve at half-maximal effect; nearly all actives have a fitted effect of over 50% in size
# In short: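 Luminescent readout of luciferin produced by CYP3A4 (20 nM) dealkylation of Luciferin-PPXE, 25 uM (its KM). NADPH-driven reaction ran 60 min at RT after 10 min compound preincubation; data scaled to 57 uM ketoconazole as 100% inhibition.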
# [18] = target: Cytochrome P450 2C19 (Homo sapiens) (UniProt P33261); experiment: qHTS Assay for Inhibitors and Substrates of Cytochrome P450 2C19 (AID 899); also: potency is read from the fitted curve at half-maximal effect; nearly all actives have a fitted effect of over 60% in size
# Cytochrome P450 2C19 (Homo sapiens), sequence (P33261 whole entry, looked up): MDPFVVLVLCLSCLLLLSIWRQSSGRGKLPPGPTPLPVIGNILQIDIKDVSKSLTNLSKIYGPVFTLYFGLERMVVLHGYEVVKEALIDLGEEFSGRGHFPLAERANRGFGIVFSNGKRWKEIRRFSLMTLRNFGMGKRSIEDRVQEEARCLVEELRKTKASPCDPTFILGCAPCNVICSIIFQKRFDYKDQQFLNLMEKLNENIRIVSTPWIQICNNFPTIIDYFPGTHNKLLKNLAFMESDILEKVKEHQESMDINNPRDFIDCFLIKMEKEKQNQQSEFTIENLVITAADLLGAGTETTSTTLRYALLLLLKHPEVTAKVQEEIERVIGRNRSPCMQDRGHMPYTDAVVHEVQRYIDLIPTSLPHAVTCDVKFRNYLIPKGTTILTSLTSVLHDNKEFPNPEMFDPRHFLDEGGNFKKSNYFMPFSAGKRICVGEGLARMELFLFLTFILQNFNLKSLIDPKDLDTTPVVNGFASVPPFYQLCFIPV
# In short: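 5 nM human CYP2C19 with 10uM Luciferin-H EGE (at KM) in 50mM KPO4, compound preincubated 10 min at 37C, then NADPH regeneration for 60 min at 37C. Luciferin read by luminescence after detection reagent; normalized to 57uM ketoconazole as full inhibition.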
# [19] = measured here: cell count channel max response
# [20] = measured here: lipid channel max response
SMILES,Potency [1],Potency [2],Potency [3],Potency [4],outcome [5],Potency [6],"activity change, negative = inhibition [7]","max response [7, 19] [%]","max response [7, 20] [%]",Potency [8],Potency [9],Potency [10],Potency [11],"activity change, negative = inhibition [12]","activity, negative = inhibition [13]",Potency [14],Potency [15],"activity change, negative = inhibition [16]",Potency [17],Potency [18]
Cc1noc(C)c1-c1ccc2ncnc(N3CCN(C)CC3)c2c1,> 11.4 µM (inactive),12.6 µM (active),> 46 µM (inactive),> 46 µM (inactive),inactive,inactive,0.38% (inactive),21,4.95,10 µM (active),10 µM (active),inactive,inactive,,,,,,,
CC(=O)NCCNc1cc(-c2ccccc2C)ncn1,> 11.4 µM (inactive),15.8 µM (active),> 46 µM (inactive),> 46 µM (inactive),inactive,,3.34% (inactive),16.2,17.3,inactive,,inactive,inactive,12% (inactive),16.5% (inactive),inactive,inactive,,,
Cc1cnc(CNc2ncncc2-c2cccnc2)cn1,> 11.4 µM (inactive),,> 46 µM (inactive),> 46 µM (inactive),inactive,,5.94% (inactive),29.4,33.4,inactive,,inactive,inactive,12.8% (inactive),0.806% (inactive),inactive,inactive,-0.272% (inactive),,
CCNc1ncc2ncc(=O)n(CCOC)c2n1,> 11.4 µM (inactive),,> 46 µM (inactive),> 46 µM (inactive),inactive,,6.16% (inactive),18.7,22.5,15.8 µM (active),11.2 µM (active),,inactive,-22.6% (inactive),-26.5% (inactive),inactive,,4.31% (inactive),,
COc1ccc(-n2c(=O)cnc3cnc(N(C)C)nc32)cc1,> 11.4 µM (inactive),5.01 µM (active),> 9.22 µM (inactive),> 46 µM (inactive),inactive,inactive,5.53% (inactive),17.5,21.2,11.2 µM (active),,inactive,inactive,-17.5% (inactive),-7.93% (inactive),inactive,11.2 µM (active),15.7% (inactive),,
COc1cccc(-c2cncnc2N(C)Cc2ccco2)c1,> 11.4 µM (inactive),10 µM (active),> 46 µM (inactive),> 46 µM (inactive),inactive,inactive,6.72% (inactive),38,41.1,inactive,,inactive,inactive,-8.71% (inactive),7.72% (inactive),inactive,inactive,-25.9% (inactive),2.51 µM (active),7.94 µM (active)
CS(=O)(=O)Nc1cccc(-c2ccc3ncnc(NCCN4CCOCC4)c3c2)c1,> 11.4 µM (inactive),25.1 µM (active),> 46 µM (inactive),> 46 µM (inactive),inactive,inactive,-0.458% (inactive),-4.37,-8.3,8.91 µM (active),8.91 µM (active),inactive,inactive,-17.6% (inactive),2.22% (inactive),inactive,,,,
Clc1ccccc1-c1ccc2ncnc(N3CCNCC3)c2c1,> 11.4 µM (inactive),2 µM (active),> 46 µM (inactive),> 46 µM (inactive),inactive,inactive,5.35% (inactive),26.7,32.3,15.8 µM (active),28.2 µM (active),inactive,inactive,19.1% (inactive),5.5% (inactive),inactive,,-4.54% (inactive),,
FC(F)(F)c1ccccc1-c1ccc2ncnc(NCc3cccnc3)c2c1,> 11.4 µM (inactive),1 µM (active),> 46 µM (inactive),> 46 µM (inactive),inactive,inactive,-7.13% (inactive),9.95,2.08,inactive,,inactive,inactive,5.26% (inactive),-18.4% (inactive),,inactive,21.5% (inactive),1.58 µM (active),0.0079 µM (active)
CN(Cc1ccco1)c1ncncc1-c1ccccc1Cl,> 11.4 µM (inactive),25.1 µM (active),> 46 µM (inactive),> 46 µM (inactive),inactive,inactive,7.31% (inactive),14.4,19.6,inactive,,inactive,inactive,23.7% (inactive),3.72% (inactive),inactive,inactive,,0.501 µM (active),
N#CCCn1c(=O)cnc2cnc(Oc3ccccc3)nc21,> 11.4 µM (inactive),15.8 µM (active),> 9.22 µM (inactive),> 46 µM (inactive),inactive,,5.36% (inactive),9.06,13.1,inactive,,inactive,inactive,-16.3% (inactive),-2.6% (inactive),,inactive,11.7% (inactive),,
COc1cccc(Cn2c(=O)cnc3cncnc32)c1,> 11.4 µM (inactive),15.8 µM (active),> 9.22 µM (inactive),> 46 µM (inactive),inactive,inactive,1.18% (inactive),17.1,17.8,15.8 µM (active),28.2 µM (active),inactive,inactive,13.8% (inactive),-2.31% (inactive),,,-18.4% (inactive),,
